# Test results: PMC7862700, “An all-to-all approach to the identification of sequence-specific readers for epigenetic DNA modifications on cytosine”
# What was measured:
# Test in all cases: DAPPL (digital affinity profiling via proximity ligation, sequencing); 10 mM Tris-HCl pH 7.5, 50 mM NaCl, 1 mM DTT, 4% glycerol, room temperature, 30 min; GST-TFs on glutathione beads, 16-mer random dsDNA library, 0.1% formaldehyde crosslink after washing; high values mean tight binding
# FEV = molecular target: T1, FEV (Homo sapiens, UniProt Q99581 1-238); conditions: protein: recombinant; tags: N-terminal GST; dsDNA, one strand shown
# T1 sequence: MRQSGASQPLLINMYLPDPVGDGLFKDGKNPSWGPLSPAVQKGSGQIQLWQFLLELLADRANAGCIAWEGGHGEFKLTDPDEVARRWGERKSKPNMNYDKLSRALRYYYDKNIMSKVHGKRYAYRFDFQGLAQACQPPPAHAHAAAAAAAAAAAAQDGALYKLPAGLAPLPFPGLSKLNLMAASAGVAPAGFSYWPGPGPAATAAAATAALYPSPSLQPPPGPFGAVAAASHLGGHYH
# In short: (§1)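 Human transcription factors were made in yeast as GST fusions, captured on glutathione beads and barcoded with DNA. With a tag-only sample included, the pool was incubated with 200 nmole of a random double-stranded 16-mer DNA library in Tris/NaCl/DTT/glycerol buffer at room temperature for 30 min, then crosslinked with 0.1% formaldehyde after washing, ligated by proximity, amplified and sequenced. For binding signal, each hexamer's read frequency for a factor is divided by its frequency for the tag-only sample.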
# ETV5 = ETV5 (Homo sapiens, UniProt P41161 1-510); conditions: protein: recombinant; tags: N-terminal GST; dsDNA, one strand shown
# ETV5, sequence (P41161 whole entry): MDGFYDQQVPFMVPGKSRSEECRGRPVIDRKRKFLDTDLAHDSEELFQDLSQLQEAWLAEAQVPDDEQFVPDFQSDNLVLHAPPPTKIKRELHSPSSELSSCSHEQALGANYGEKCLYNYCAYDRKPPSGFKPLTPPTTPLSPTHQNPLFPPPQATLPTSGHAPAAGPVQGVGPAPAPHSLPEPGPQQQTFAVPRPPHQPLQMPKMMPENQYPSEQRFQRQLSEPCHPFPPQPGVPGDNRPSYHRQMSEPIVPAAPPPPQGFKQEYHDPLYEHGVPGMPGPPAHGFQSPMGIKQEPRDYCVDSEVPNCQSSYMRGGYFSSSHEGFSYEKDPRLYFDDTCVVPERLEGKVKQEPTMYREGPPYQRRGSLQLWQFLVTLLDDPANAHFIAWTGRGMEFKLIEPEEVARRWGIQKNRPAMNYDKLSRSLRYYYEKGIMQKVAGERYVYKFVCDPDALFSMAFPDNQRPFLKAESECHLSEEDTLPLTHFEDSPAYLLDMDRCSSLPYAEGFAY
# In short: as §1
# HSF1 = HSF1 (Homo sapiens, UniProt Q00613 1-529); conditions: protein: recombinant; tags: N-terminal GST; chain copies: 3; dsDNA, one strand shown
# HSF1, sequence (Q00613 whole entry): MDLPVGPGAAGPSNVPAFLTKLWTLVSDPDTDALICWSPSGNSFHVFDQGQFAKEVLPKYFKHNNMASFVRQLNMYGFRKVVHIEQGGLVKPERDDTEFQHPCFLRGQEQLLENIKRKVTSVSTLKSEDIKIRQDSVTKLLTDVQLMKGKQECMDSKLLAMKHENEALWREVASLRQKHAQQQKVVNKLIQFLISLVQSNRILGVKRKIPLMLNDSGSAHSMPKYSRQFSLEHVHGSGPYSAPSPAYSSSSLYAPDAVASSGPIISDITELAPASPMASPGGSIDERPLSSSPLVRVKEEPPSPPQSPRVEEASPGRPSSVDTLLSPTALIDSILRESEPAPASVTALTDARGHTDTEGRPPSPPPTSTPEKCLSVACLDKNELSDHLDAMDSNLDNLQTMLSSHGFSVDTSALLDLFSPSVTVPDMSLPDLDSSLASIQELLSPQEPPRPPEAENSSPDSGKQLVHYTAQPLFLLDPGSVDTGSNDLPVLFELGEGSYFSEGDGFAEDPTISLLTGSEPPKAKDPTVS
# In short: as §1
# SPIC = molecular target: T2, SPIC (Homo sapiens, UniProt Q8N5J4 1-248); conditions: protein: recombinant; tags: N-terminal GST; dsDNA, one strand shown
# T2 sequence: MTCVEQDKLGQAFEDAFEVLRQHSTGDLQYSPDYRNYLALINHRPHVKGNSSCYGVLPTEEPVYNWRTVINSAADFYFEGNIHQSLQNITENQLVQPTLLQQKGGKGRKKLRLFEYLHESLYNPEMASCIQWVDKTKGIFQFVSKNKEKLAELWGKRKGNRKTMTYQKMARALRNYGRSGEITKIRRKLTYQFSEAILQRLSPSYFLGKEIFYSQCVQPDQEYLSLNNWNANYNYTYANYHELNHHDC
# In short: as §1
# ELF4 = ELF4 (Homo sapiens, UniProt Q99607 1-663); conditions: protein: recombinant; tags: N-terminal GST; dsDNA, one strand shown
# ELF4, sequence (Q99607 whole entry): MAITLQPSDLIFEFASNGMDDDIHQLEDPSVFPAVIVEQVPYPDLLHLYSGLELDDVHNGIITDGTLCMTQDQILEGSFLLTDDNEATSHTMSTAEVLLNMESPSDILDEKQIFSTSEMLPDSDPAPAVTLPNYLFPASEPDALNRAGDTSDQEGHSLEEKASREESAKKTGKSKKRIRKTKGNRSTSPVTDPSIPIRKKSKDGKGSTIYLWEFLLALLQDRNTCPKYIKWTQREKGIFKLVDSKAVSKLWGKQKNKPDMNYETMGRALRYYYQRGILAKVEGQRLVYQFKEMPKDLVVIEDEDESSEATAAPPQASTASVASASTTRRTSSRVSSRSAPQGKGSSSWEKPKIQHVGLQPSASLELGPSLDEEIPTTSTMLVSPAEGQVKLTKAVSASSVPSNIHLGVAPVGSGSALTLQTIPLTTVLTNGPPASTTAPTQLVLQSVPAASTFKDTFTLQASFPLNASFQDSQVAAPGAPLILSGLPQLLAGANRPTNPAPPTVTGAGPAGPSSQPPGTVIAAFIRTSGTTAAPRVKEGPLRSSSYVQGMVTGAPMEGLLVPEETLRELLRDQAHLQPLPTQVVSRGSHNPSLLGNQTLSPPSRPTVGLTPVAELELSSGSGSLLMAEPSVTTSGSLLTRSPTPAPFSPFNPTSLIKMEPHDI
# In short: as §1
# ELK4 = molecular target: T3, ELK4 (Homo sapiens, UniProt P28324-2 1-405); conditions: protein: recombinant; tags: N-terminal GST; dsDNA, one strand shown
# T3 sequence: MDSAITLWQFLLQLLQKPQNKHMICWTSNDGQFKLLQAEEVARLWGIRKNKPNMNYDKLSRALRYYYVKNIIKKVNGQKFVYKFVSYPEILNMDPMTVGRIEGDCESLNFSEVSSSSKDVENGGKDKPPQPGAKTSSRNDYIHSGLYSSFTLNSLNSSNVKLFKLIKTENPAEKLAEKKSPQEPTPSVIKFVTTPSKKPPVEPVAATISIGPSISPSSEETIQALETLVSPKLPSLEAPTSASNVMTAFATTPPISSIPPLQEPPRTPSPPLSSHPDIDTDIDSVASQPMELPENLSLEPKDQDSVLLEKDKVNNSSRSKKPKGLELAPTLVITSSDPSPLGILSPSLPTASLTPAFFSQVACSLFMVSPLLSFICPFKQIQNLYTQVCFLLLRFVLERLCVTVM
# In short: as §1
# ETV2 = molecular target: T4, ETV2 (Homo sapiens, UniProt O00321 1-342); conditions: protein: recombinant; tags: N-terminal GST; dsDNA, one strand shown
# T4 sequence: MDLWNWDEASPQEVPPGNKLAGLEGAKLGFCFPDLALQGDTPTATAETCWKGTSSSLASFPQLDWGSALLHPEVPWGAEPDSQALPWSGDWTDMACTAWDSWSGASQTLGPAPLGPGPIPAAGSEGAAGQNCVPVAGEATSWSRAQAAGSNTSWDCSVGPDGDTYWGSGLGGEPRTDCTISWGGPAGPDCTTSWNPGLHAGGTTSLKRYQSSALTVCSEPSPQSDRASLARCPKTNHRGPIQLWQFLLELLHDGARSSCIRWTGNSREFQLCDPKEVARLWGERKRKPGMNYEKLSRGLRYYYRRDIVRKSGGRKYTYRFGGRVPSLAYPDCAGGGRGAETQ
# In short: as §1
# ELF3 = molecular target: T5, ELF3 (Homo sapiens, UniProt P78545 1-371); conditions: protein: recombinant; tags: N-terminal GST; dsDNA, one strand shown
# T5 sequence: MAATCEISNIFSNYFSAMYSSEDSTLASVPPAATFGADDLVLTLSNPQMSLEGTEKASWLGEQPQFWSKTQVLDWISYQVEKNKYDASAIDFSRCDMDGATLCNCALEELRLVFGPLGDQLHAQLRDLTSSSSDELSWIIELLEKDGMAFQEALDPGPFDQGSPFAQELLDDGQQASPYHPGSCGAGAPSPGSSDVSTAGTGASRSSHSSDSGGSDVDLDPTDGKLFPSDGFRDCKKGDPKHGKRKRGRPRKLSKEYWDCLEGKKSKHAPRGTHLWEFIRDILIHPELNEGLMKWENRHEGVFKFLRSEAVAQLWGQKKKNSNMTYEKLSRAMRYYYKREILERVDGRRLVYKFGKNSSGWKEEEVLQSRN
# In short: as §1
# CRX = CRX (Homo sapiens, UniProt O43186 1-299); conditions: protein: recombinant; tags: N-terminal GST; dsDNA, one strand shown
# CRX, sequence (O43186 whole entry): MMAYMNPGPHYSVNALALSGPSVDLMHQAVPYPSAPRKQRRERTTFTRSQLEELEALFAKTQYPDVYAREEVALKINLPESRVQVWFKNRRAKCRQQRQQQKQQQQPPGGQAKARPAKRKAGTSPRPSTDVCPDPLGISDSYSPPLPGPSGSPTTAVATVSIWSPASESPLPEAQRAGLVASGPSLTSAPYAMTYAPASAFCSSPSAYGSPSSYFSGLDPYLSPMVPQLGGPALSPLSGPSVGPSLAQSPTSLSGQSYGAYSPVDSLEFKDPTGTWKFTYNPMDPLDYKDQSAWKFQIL
# In short: as §1
# ETV1 = ETV1 (Homo sapiens, UniProt P50549 1-477); conditions: protein: recombinant; tags: N-terminal GST; dsDNA, one strand shown
# ETV1, sequence (P50549 whole entry): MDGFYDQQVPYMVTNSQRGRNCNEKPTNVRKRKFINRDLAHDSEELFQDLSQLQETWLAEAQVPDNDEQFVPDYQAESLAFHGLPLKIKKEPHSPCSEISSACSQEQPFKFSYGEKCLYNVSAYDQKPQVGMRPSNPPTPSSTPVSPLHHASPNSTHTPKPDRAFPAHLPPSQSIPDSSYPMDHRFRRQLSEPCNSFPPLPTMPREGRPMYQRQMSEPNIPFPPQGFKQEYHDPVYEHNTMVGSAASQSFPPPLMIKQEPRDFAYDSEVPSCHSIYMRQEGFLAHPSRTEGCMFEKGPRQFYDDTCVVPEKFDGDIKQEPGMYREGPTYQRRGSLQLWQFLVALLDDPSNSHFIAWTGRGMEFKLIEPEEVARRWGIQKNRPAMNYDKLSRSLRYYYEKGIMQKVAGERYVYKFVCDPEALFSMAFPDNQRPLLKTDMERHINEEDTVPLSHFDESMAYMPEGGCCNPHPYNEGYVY
# In short: as §1
# ERF = molecular target: T6, ERF (Homo sapiens, UniProt P50548 1-548); conditions: protein: recombinant; tags: N-terminal GST; dsDNA, one strand shown
# T6 sequence: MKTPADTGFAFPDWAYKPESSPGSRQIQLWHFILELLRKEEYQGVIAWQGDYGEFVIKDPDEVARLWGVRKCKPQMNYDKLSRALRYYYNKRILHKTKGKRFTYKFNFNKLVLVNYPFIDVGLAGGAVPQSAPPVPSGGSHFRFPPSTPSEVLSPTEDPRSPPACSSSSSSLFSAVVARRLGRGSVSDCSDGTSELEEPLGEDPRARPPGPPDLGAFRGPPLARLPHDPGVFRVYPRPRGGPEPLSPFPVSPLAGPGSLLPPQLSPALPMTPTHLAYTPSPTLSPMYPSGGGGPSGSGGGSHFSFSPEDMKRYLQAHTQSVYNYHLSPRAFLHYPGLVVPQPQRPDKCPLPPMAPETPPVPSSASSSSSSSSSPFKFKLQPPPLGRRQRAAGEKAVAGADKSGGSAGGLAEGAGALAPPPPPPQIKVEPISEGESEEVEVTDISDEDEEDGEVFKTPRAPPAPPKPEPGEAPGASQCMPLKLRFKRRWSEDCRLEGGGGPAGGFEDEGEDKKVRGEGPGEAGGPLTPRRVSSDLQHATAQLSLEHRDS
# In short: as §1
# ETV3L = molecular target: T7, ETV3L (Homo sapiens, UniProt Q6ZN32 1-361); conditions: protein: recombinant; tags: N-terminal GST; dsDNA, one strand shown
# T7 sequence: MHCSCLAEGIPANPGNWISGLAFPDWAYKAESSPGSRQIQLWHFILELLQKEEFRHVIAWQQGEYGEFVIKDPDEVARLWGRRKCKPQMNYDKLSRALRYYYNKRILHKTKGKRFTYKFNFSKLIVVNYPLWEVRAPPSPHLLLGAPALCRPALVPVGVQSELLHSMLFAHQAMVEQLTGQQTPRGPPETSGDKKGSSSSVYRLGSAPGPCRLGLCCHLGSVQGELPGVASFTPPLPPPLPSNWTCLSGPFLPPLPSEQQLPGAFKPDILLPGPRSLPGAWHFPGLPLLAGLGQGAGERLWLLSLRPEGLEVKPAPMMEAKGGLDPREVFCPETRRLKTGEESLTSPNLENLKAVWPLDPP
# In short: as §1
# ETS2 = molecular target: T8, ETS2 (Homo sapiens, UniProt P15036 1-469); conditions: protein: recombinant; tags: N-terminal GST; dsDNA, one strand shown
# T8 sequence: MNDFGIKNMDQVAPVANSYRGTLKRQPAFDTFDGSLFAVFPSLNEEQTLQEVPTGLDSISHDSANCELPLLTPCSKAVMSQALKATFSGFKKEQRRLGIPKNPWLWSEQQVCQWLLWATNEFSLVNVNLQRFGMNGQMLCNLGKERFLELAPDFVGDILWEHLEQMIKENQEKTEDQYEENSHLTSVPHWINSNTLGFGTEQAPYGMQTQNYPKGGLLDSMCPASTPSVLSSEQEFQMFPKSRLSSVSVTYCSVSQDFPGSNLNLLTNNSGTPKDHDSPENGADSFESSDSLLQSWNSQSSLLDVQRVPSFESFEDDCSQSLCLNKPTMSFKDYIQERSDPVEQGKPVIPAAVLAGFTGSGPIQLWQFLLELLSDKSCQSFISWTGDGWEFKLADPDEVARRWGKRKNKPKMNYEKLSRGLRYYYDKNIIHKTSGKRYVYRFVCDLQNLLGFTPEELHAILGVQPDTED
# In short: as §1
# SPDEF = molecular target: T9, SPDEF (Homo sapiens, UniProt O95238 1-335); conditions: protein: recombinant; tags: N-terminal GST; dsDNA, one strand shown
# T9 sequence: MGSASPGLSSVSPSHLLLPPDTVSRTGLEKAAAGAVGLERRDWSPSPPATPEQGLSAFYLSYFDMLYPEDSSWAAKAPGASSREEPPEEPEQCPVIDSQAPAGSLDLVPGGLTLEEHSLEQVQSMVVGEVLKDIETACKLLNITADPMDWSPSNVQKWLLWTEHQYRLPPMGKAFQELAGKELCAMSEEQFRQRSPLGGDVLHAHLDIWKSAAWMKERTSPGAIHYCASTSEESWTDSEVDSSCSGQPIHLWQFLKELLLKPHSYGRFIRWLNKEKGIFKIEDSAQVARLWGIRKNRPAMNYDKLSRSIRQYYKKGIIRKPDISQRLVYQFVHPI
# In short: as §1
# ETV7 = molecular target: T10, ETV7 (Homo sapiens, UniProt Q9Y603 1-341); conditions: protein: recombinant; tags: N-terminal GST; dsDNA, one strand shown
# T10 sequence: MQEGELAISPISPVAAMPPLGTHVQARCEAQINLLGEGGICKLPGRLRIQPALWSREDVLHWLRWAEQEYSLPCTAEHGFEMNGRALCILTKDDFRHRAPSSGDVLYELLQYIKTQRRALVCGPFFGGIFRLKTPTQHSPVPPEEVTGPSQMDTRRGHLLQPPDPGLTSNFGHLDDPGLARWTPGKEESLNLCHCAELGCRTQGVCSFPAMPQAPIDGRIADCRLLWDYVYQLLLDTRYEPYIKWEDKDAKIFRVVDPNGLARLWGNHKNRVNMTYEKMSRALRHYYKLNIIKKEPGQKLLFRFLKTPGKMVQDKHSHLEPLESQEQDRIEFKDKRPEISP
# In short: as §1
# ELF5 = molecular target: T11, ELF5 (Homo sapiens, UniProt Q9UKW6-2 1-255); conditions: protein: recombinant; tags: N-terminal GST; dsDNA, one strand shown
# T11 sequence: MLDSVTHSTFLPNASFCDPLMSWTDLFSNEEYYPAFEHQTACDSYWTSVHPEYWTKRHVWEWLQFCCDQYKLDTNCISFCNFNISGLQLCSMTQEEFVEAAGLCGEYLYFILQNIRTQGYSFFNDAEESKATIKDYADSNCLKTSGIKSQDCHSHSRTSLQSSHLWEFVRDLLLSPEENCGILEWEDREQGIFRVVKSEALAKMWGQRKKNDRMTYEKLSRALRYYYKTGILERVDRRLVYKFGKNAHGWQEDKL
# In short: as §1
# ETV3 = molecular target: T12, ETV3 (Homo sapiens, UniProt P41162-2 1-143); conditions: protein: recombinant; tags: N-terminal GST; dsDNA, one strand shown
# T12 sequence: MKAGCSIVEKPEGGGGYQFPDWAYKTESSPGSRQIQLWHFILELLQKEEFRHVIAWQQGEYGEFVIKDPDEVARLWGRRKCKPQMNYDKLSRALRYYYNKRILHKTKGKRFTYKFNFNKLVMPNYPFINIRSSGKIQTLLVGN
# In short: as §1
# ETV6 = ETV6 (Homo sapiens, UniProt P41212 1-452); conditions: protein: recombinant; tags: N-terminal GST; dsDNA, one strand shown
# ETV6, sequence (P41212 whole entry): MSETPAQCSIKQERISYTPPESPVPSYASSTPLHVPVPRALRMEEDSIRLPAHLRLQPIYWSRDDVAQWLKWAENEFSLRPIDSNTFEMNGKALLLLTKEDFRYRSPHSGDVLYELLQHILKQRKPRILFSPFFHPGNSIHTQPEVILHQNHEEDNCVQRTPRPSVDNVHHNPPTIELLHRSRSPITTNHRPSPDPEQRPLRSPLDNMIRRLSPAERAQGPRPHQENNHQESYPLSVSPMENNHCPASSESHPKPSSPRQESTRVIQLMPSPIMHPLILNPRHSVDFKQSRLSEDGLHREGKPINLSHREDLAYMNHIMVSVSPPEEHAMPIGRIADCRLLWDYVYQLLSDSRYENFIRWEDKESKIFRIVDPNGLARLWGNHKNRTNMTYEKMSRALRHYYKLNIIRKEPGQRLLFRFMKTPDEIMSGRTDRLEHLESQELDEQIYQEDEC
# In short: as §1
sequence,measurement,setting,value
ACGTAT,binding signal,FEV,"1.2 fold enrichment (6-mer frequency, TF over GST control)"
same,binding signal,ETV5,"1.2 fold enrichment (6-mer frequency, TF over GST control)"
same,binding signal,HSF1,"1.09 fold enrichment (6-mer frequency, TF over GST control)"
same,binding signal,SPIC,"1.14 fold enrichment (6-mer frequency, TF over GST control)"
same,binding signal,ELF4,"1.27 fold enrichment (6-mer frequency, TF over GST control)"
same,binding signal,ELK4,"1.16 fold enrichment (6-mer frequency, TF over GST control)"
same,binding signal,ETV2,"1.24 fold enrichment (6-mer frequency, TF over GST control)"
same,binding signal,ELF3,"1.25 fold enrichment (6-mer frequency, TF over GST control)"
same,binding signal,CRX,"1.15 fold enrichment (6-mer frequency, TF over GST control)"
same,binding signal,ETV1,"1.32 fold enrichment (6-mer frequency, TF over GST control)"
same,binding signal,ERF,"1.15 fold enrichment (6-mer frequency, TF over GST control)"
same,binding signal,ETV3L,"1.28 fold enrichment (6-mer frequency, TF over GST control)"
same,binding signal,ETS2,"1.27 fold enrichment (6-mer frequency, TF over GST control)"
same,binding signal,SPDEF,"1.36 fold enrichment (6-mer frequency, TF over GST control)"
same,binding signal,ETV7,"1.25 fold enrichment (6-mer frequency, TF over GST control)"
same,binding signal,ELF5,"1.16 fold enrichment (6-mer frequency, TF over GST control)"
same,binding signal,ETV3,"1.26 fold enrichment (6-mer frequency, TF over GST control)"
same,binding signal,ETV6,"1.22 fold enrichment (6-mer frequency, TF over GST control)"
